Experimental findings from PubChem BioAssay (NCI) are described below.

Compounds without any hit were thinned out: in the full panel of roughly 83,000, 20% have a hit.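 96-well plates, one dose, 48 hours. Percent growth reported; active if below 10.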 A number with no mark means an inactive call. Active and inactive are the calls of the source.

Common to all, as to test: NCI-60 one-dose screen, 48 h (100 = growth as untreated, 0 = no growth, -100 = all killed)
For one experiment, the system named is T-47D breast. Particulars: 10 µM unless noted.
In the next experiment the test system is BT-549 breast. Particulars: 10 µM unless noted.
A further experiment deals with MDA-MB-435 melanoma. Particulars: 10 µM unless noted.
The next experiment has as its system SW-620 colon. Particulars: 10 µM unless noted.
For the next experiment, the system named is MCF7 breast. The note with it: 10 µM unless noted.
Another experiment has as its system HCT-116 colon. The note with it: 10 µM unless noted.
Another experiment relates to HCC-2998 colon. Particulars: 10 µM.
Another experiment has as its system KM12 colon. Particulars: 10 µM unless noted.

On to `CNC(=O)c1ccc(Nc2ncc(C(F)(F)F)c(NCc3nccnc3N(C)S(C)(=O)=O)n2)cc1`, for which the growth is -12.4% (active) in the experiment on T-47D breast; -5.77% (active) in the experiment on BT-549 breast; 8.89% (active) with MDA-MB-435 melanoma; -4.11% (active) with SW-620 colon; 2.04% (active) in the experiment with MCF7 breast; 1.19% (active) in the experiment with HCT-116 colon. In addition, the growth with HCC-2998 colon was 8.5% (active); with KM12 colon, 1.91% (active).

For `CCCc1cc2cc(-n3nc(C)c4c3CC(C)(C)CC4=O)cc(NC3CCC(O)CC3)c2c(=O)[nH]1` (centres undefined), the growth is 38.2% in the experiment with T-47D breast; 29.2% in the experiment with BT-549 breast; 20.8% with MDA-MB-435 melanoma; 24.9% in the experiment with SW-620 colon; 25.4% in the experiment with MCF7 breast; 11.3% with HCT-116 colon. The figures for the growth with HCC-2998 colon and in the experiment on KM12 colon were 24.7% and 4.71% (active), respectively.

For `CC(C)C1CCC(C)C(C2(C#N)C(N)=NC(N)=C2C#N)C1=O` (centres undefined), the growth with T-47D breast is 83.6%; with BT-549 breast it was 98.8%; in the experiment with MDA-MB-435 melanoma it was 101%; with SW-620 colon, 102%; in the experiment on MCF7 breast, 92.6%; with HCT-116 colon, 99.2%. Besides, the values for the growth with HCC-2998 colon and in the experiment with KM12 colon were 95.8% and 92.9%, respectively.

In the case of `CO[C@H]1C[C@@H]2CC[C@@H](C)[C@@](O)(O2)C(=O)C(=O)N2CCCC[C@H]2C(=O)O[C@H]([C@H](C)C[C@@H]2CC[C@@H](O)[C@H](OC)C2)CC(=O)[C@H](C)/C=C(\C)[C@@H](O)[C@@H](OC)C(=O)[C@H](C)C[C@H](C)\C=C/C=C/C=C/1C`, the growth in the experiment on T-47D breast was -5.21% (active); with BT-549 breast it was 20.3%; in the experiment on MDA-MB-435 melanoma, 36.9%; in the experiment on SW-620 colon, 51.3%; in the experiment with MCF7 breast, 7.85% (active); in the experiment on HCT-116 colon, 39.5%. The growth with HCC-2998 colon was 58.6%; in the experiment with KM12 colon, 42.8%.

In the case of `FC(F)(F)c1ccc(CNc2ccc(Cc3c[nH]c4ncc(Cl)cc34)cn2)cn1`, the growth with T-47D breast is -1.92% (active); with BT-549 breast, 26.3%; in the experiment with MDA-MB-435 melanoma, 6.37% (active); in the experiment on SW-620 colon, 19%; with MCF7 breast it was 13.6%; in the experiment on HCT-116 colon it was 15.4%. Further, the results for the growth in the experiment on HCC-2998 colon and in the experiment on KM12 colon were 18.1% and 7.06% (active), respectively.

As to `C=CCN(/C=C1/C(=O)O[C@H](COC)[C@@]2(C)C1=C(O)C(=O)C1=C2[C@H](OC(C)=O)C[C@]2(C)C(=O)CC[C@@H]12)CC=C`, the growth is -10.6% (active) in the experiment on T-47D breast; -7.68% (active) in the experiment with BT-549 breast; 21.4% in the experiment with MDA-MB-435 melanoma; 39.8% in the experiment with SW-620 colon; 11.8% in the experiment with MCF7 breast; 14.6% in the experiment with HCT-116 colon. The growth is -20.4% (active) with HCC-2998 colon and 22.4% in the experiment on KM12 colon.

Regarding `Cc1cc(NCC(=O)Nc2ccc(-c3nc4ccccc4s3)cc2)no1`, the growth with T-47D breast is 80.3%; in the experiment on BT-549 breast, 94.7%; in the experiment on MDA-MB-435 melanoma, 104%; in the experiment with SW-620 colon, 113%; in the experiment on MCF7 breast, 35.9%; in the experiment with HCT-116 colon, 90.7%. Besides, the growth with HCC-2998 colon was 99.2%; with KM12 colon it was 102%.

As for `O=C1OCC2=C1C(c1cccc(F)c1)c1cc3c(cc1N2CCO)OCCO3` (centres undefined), the growth in the experiment on T-47D breast is 46.8%; in the experiment with BT-549 breast, 43.6%; in the experiment with MDA-MB-435 melanoma, -40.7% (active); with SW-620 colon, 26.8%; in the experiment with MCF7 breast, 15.6%; with HCT-116 colon, 11.2%. Also, the growth with HCC-2998 colon is 8.09% (active); in the experiment on KM12 colon, 14%.

For `COc1cnc2c(c1)C(=O)c1c-2n(CCCN2CCC(O)CC2)c(=O)c2cc(Cl)ccc12`, the growth with T-47D breast was 42.8%; in the experiment on BT-549 breast, 46.9%; with MDA-MB-435 melanoma it was 76.1%; in the experiment with SW-620 colon it was -32.1% (active); with MCF7 breast, 0.872% (active); with HCT-116 colon, -60% (active). Further, the growth with HCC-2998 colon is 51.5%; in the experiment on KM12 colon it was 45%.

Consider `COC(=O)[C@]12CC[C@@H](C)[C@H](C)[C@@H]1C1=CC[C@@H]3[C@@]4(C)C(C=O)=C[C@@](C)(COS(C)(=O)=O)C4=CC[C@@]3(C)[C@]1(C)CC2`, for which the growth in the experiment on T-47D breast is -10.6% (active); with BT-549 breast, -43.5% (active); with MDA-MB-435 melanoma, -73.8% (active); with SW-620 colon, -85.2% (active); with MCF7 breast it was -16.8% (active); with HCT-116 colon it was -81.2% (active). Further, the growth in the experiment on HCC-2998 colon was -83.5% (active); in the experiment with KM12 colon, -73% (active).

With `C[C@@H]1COC(Nc2ccc3ncnc(Nc4ccc(OCc5nccs5)c(Cl)c4)c3c2)=N1`, the growth was -17.5% (active) in the experiment with T-47D breast; 1.81% (active) in the experiment on BT-549 breast; 50.1% in the experiment with MDA-MB-435 melanoma; 76.8% in the experiment with SW-620 colon; 45.1% in the experiment on MCF7 breast; 30.1% in the experiment on HCT-116 colon. Further, the results for the growth with HCC-2998 colon and in the experiment on KM12 colon were 46.9% and 18.5%, respectively.

As to `CC1=CC2c3oc(-c4ccccc4)c(C(=O)c4ccccc4)c3CNC2C=C1` (centres undefined), the growth is 91.3% with T-47D breast; 103% in the experiment on BT-549 breast; 107% in the experiment on MDA-MB-435 melanoma; 97.1% with SW-620 colon; 84.2% in the experiment with MCF7 breast; 92.2% in the experiment on HCT-116 colon. For the same compound, the figures for the growth with HCC-2998 colon and in the experiment on KM12 colon were 102% and 101%, respectively.

For the compound `O=C1C=CC2(NN=C(c3ccccc3)N2c2ccccc2)c2cccc(O)c21` (centres undefined), the growth with T-47D breast was 78.8%; in the experiment with BT-549 breast it was 41.1%; in the experiment on MDA-MB-435 melanoma, -92.4% (active); with SW-620 colon, 34.9%; in the experiment with MCF7 breast, 35.4%; with HCT-116 colon it was 18.1%. Also, the values for the growth in the experiment with HCC-2998 colon and in the experiment on KM12 colon were 54.2% and 47.3%, respectively.
